Measurements as given in the supplement of paper PMC6555819.

Legend:
Experiment in all cases: PBM binding z-score (relative to random genomic background probes); higher = stronger binding; sequences stand for … in GC…GCGATTGACAGCGTAGAATGAAGG
[1] = system: FXR:RXRa (NR concentration 270 nM, RXRa partner concentration 90 nM)
Procedure, shortened: (§1)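 Ligand-free nuclear receptor dimers were applied to custom Agilent 4×180K protein-binding microarrays whose double-stranded probes carried direct-repeat seeds, single-nucleotide variants, half-site ablations and random human genomic background sequences in 34-nt variable regions. Incubation lasted 1 h. Binding z-scores were computed against the random background probes from regression-normalized fluorescence.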

[2] = system: LXRa:RXRa (NR concentration 270 nM, RXRa partner concentration 90 nM)
Procedure, shortened: as §1

[3] = system: LXRa homodimer (NR concentration 270 nM)
Procedure, shortened: as §1

[4] = system: LXRb:RXRa (NR concentration 270 nM, RXRa partner concentration 90 nM)
Procedure, shortened: as §1

[5] = system: LXRb homodimer (NR concentration 270 nM)
Procedure, shortened: as §1

[6] = system: PPARa:RXRa (NR concentration 270 nM, RXRa partner concentration 90 nM)
Procedure, shortened: as §1

[7] = system: PPARg:RXRa (NR concentration 180 nM, RXRa partner concentration 90 nM)
Procedure, shortened: as §1

[8] = system: PPARg:RXRa 270nM:90nM, anti-RXR (NR concentration 270 nM, RXRa partner concentration 90 nM)
Procedure, shortened: as §1

[9] = system: PPARg:RXRa 30nM:10nM, anti-RXR (NR concentration 30 nM, RXRa partner concentration 10 nM)
Procedure, shortened: as §1

[10] = system: PPARg:RXRa 90nM:30nM, anti-RXR (NR concentration 90 nM, RXRa partner concentration 30 nM)
Procedure, shortened: as §1

Sequence	PBM binding z-score [1]	PBM binding z-score [2]	PBM binding z-score [3]	PBM binding z-score [4]	PBM binding z-score [5]	PBM binding z-score [6]	PBM binding z-score [7]	PBM binding z-score [8]	PBM binding z-score [9]	PBM binding z-score [10]
CAAACTGGGTCACCGGAAGGTCAAAGTCCGCATG	5.54	5.51	3.33	5	0.871	5.73	9.06	7.43	4.95	7.29
CCTACTGGGCCATCAGGTCAGTGATATCAACGTT	0.148	0.0376	0.047	0.311	-0.379	1.91	2.01	2.42	0.364	1.92
TCTCGGAGGACACGGAGGTCAGAGCTTTCCAGAG	1.72	1.54	0.806	1.13	-1.06	2.22	0.548	1.54	1.85	1.75
AGAACGAGGGCACGCTGAATTGATAGCAGAGTAG	0.635	0.375	-0.408	0.0938	-0.694	1.92	2.24	2.02	0.73	1.04
CCTGACGGGTCACTGACAGGTTATAGCATTTGGA	4.19	3.46	0.214	2.64	-0.319	4.19	2.56	2.71	0.481	1.8
TCAGACAGGTGAAGGTAATTCAGGTACGCAGTCG	1.15	1.22	-0.0461	1.11	0.0602	1.41	0.743	2.25	3.9	3.02
CGAACTAGGTCATTGACAGGACATTGAATAGTAA	3.53	3.53	1.19	2.32	0.107	4.56	7.27	6.42	4.27	5.95
ACTAGCAGGCCAAGGGTCACTGAAGATTAGTCCG	3.07	2.89	0.0691	2.66	-0.585	4.73	8.44	7.62	6.5	8.43
CATACAGGGTCAGCTAGGCCAGAGGAGGGACGGC	4.49	3.1	-0.068	2.08	0.388	4.31	3.63	2.81	0.595	1.67
CTCGAAGGGTCGGTTGAGGTGAGTATACGGATAA	2.14	0.689	-0.0739	0.752	-0.256	1.37	0.221	0.4	0.00814	0.0401
CGAACTAGGTCATTGACAGGTCAGTGAATAGTAA	4.77	4.22	2.06	3.2	0.218	5.01	7.86	6.55	3.81	6.32
TAGCCTAGGTCATGTGGGCCAGTATAGTGTCGGC	4.35	2.97	0.553	1.85	0.185	3.53	2.11	2.75	0.388	1.46
CCGCCTGGGGCATAAGGTTACCATAAGCCAGCCC	0.396	2.13	-0.0987	0.843	-1.3	1.3	0.507	0.996	-0.661	0.461
GCTGCTAGATCAACTGATGGTCAGCTAAAGCTCG	-0.351	-0.658	-0.708	-0.94	-1.09	-0.675	-0.337	-0.606	-0.466	-0.434
TCGAGTAGGTTACCAATGGGGCCTTCAGCTTTCT	-0.184	0.128	-0.933	-0.0136	-1.01	0.918	-0.264	0.957	0.922	0.958
TCTGCTAGGCCAACGATGGTCAGCTAATCTGCTA	-1.19	-0.741	-1.19	-1.05	-1.1	-0.375	-0.327	0.663	1.12	0.978
CAGCCTTGGTCAGGGCCAGTATAGGAGGAACGTT	-0.896	-0.936	-0.824	-0.976	-1.46	-0.531	-0.0449	-0.51	-0.686	-0.517
CGTTACGGGTCAAGGTTATAGCACGGGTGGTACG	5.94	3.83	0.0546	3.09	-0.0956	5.35	4.95	4.72	1.51	3.37
ATATGTAGGGTAAGGGTCATTCAGGTTGGTTCGC	4.75	4.47	2.94	4.47	3.06	6.52	11.9	10.3	11.2	12
CCGACTAGGGCAAGGTTACCATAACGCACAGCCA	0.299	0.666	-0.117	0.701	-1.03	1.93	3.55	3.99	1.61	3.28
CAAACTAGGTCAAAGGTAAAAGTCGAGCCAACCA	5.4	4.12	0.676	3.51	0.646	6.67	13	10.3	12.5	12.1
CAAACTATGTCACCGGAAGGTCAAAGTCCGCATG	3.73	3.78	4.13	3.89	1.52	4.37	3.69	4.08	1.4	2.98
TGAATTAGGTTAAAGATCAGGGAACGTGGCGTCG	0.694	0.724	0.0716	0.548	0.342	4.09	6.76	7.47	5.99	8.06
ATCTCTAGGTAAAGATAGCTCAGTGAATGCAAAT	-0.126	-0.286	-0.237	-0.258	0.316	-0.203	0.422	0.32	0.153	0.317
CAAACTAGGTCGAGAGGTCAAAGTCCGCTTCCCG	5.34	5.53	4.87	4.61	1.17	5.6	6.98	6.37	4.44	6.54
